PubChem BioAssay AID1851 (National Center for Advancing Translational Sciences (NCATS), 2009)
“And” between values parts separate entries of the source, which are not always exact repeats. Identical values can stand only once. Screen size: about 16,000 compounds; about 2,600 (16%) were called active. Inconclusive results (about 20%) are left out. A selection follows. Values without a mark were called inactive. Calls come from the whole dose curve; as a rule, active = well fitted curve in the direction sought with a large enough effect; inconclusive = small, poorly fitted or top-dose-only effect, or effect the other way; inactive = no such curve, though single readings can be large or run the other way.

Target: Cytochrome P450 2D6 (Homo sapiens) (UniProt P10635)
Experiment: Cytochrome panel assay with activity outcomes
Settings: recombinant CYP, pro-luciferin dealkylation, luminescence, p450-cyp2d6; series mostly up to 57.1 µM; activity, negative = inhibition: at the top concentration
% is set by controls: 0 for no effect and ±100 for the full control effect.

Cytochrome P450 2D6 (Homo sapiens), sequence (P10635 whole entry, looked up): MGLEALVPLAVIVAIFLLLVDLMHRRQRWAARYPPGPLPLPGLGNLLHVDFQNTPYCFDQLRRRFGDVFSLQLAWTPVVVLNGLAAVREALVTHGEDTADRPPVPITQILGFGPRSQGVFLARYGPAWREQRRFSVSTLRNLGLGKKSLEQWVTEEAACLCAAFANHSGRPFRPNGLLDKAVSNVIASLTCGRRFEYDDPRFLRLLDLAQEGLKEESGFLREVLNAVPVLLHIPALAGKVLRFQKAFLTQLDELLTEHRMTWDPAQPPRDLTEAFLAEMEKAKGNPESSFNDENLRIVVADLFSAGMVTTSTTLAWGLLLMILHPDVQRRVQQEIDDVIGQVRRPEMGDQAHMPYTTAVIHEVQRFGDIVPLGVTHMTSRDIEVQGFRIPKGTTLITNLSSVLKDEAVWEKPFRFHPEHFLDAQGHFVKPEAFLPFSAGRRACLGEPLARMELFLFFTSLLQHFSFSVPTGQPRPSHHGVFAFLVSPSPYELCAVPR

In order of falling “activity, negative = inhibition” value:
1. Cc1ccc(SCc2cc(=O)[nH]c(/N=C(\N)Nc3ccc(C)c(C)c3)n2)cc1  43.6%
2. O=P(O)(COc1ccccc1)COc1ccccc1  36%
3. COCCn1c(=O)c(-c2cccs2)nc2cnc(N(C)C)nc21  15.9%
4. Cc1ccc(/C=N/NC(=O)CSc2nc3nc(C)cc(C)n3n2)cc1  15.2%
5. CC(C)=C1C(=O)NN(c2ccc(F)c(Cl)c2)C1=O  14.5%
6. COc1ccc2cc(C)c3nnc(SCC(=O)Nc4nc(-c5ccccc5)cs4)n3c2c1  9.28%
7. CC(C)OC(=O)C(CC(=O)O)N1CCOCC1 (configuration not stated)  5.53%
8. CC(C)(C)n1nc(-c2ccc(Cl)cc2)c2c(N)ncnc21  5.37%
9. N[C@@H](C(=O)O)c1cc(O)ccc1Cl  4.25%
10. CNc1ncnc2c1ncn2[C@@H]1O[C@@H](CO)[C@H](O)[C@@H]1O  4.16%
11. COc1ccc(Nc2cc(=O)n(C3CCCCC3)c(=O)[nH]2)c(OC)c1  2.69%
12. COc1ccccc1N1CCN(CCn2c(=O)[nH]c3c([nH]c4ccccc43)c2=O)CC1  2.42%
13. CNc1ncnc2c1ncn2[C@H]1C[C@@H](OP(=O)(O)O)[C@H](COP(=O)(O)O)O1  2.01%
14. Cc1cc(C)n2nc(SCC(=O)N/N=C/c3ccccc3F)nc2n1  1.33%
15. O=c1c(-c2cccs2)nc2cnc(Nc3ccccc3)nc2n1C[C@H]1CCCO1  1.23%
16. COc1ccc(Oc2ncc3nc(-c4cccs4)c(=O)n(-c4ccccc4)c3n2)cc1  0.931%
17. CCCSc1nc(C)cc(C)c1C(N)=O  0.375%
18. O=c1cc(-c2ccccc2)[nH]n1-c1ccc([N+](=O)[O-])cc1  0.207%
19. Nc1nc(=S)[nH]c2c1C1(CCCC1)Cc1ccccc1-2  0.13%
20. N=c1ccn2c(n1)O[C@@H]1[C@@H](O)[C@H](CO)O[C@H]12  0.0096%
21. Cc1cccc(C(=O)NNC(=O)C2CCCO2)c1 (configuration not stated)  -1.17%
22. Cc1cc(NC(=O)CN2C(=O)NC(C)(c3ccc(OC(F)F)cc3)C2=O)no1 (configuration not stated)  -3.78%
23. Cc1nc2cncnc2n(Cc2ccc(F)cc2)c1=O  -4.78%
24. c1ccc(-n2ncc3c2ncn2cnnc32)cc1  -5.51%
25. COc1ccc(NC(=O)c2ccc(C(=O)c3cc(OC)ccc3OC)cc2)cc1  -5.54%
26. Cc1ccc(-c2c(C)sc(NC(=O)C3C4CCC(O4)C3C(=O)O)c2C(=O)OC(C)C)cc1 (configuration not stated)  -5.58%
27. Cc1ccc2cc(C)c3nnc(SCC(=O)NCc4ccco4)n3c2c1  -6.47%
28. CC1CCCC(NC(=O)CCn2c(=O)oc3ccccc32)C1C (configuration not stated)  -7.45%
29. Cc1nc(S(=O)(=O)NC2CCCCC2)c(C#N)c(C)c1Cl  -9.51%
30. Cc1ccccc1/C=N\NC(=O)c1csnn1  -10.8%
31. COc1ccccc1N1CCN(CCCCNC(=O)c2ccc(-c3ccc(C(C)=O)cc3)cc2)CC1  -10.8%
32. COc1ccc(C(=O)Nc2cccc(/C(C)=N/NC(=O)c3ccc([N+](=O)[O-])cc3)c2)cc1OC  -12%
33. Cc1ccc(C2C3=C(CCCC3=O)Nc3nc(SCC(=O)NCc4ccco4)[nH]c(=O)c32)cc1 (configuration not stated)  -12.2%
34. COc1cc(NS(C)(=O)=O)ccc1Nc1c2ccccc2nc2ccccc12  -12.4%
35. COc1ccccc1N1CCN(CCCCN2C(=O)CCC2=O)CC1  -13.2%
36. Cc1ccc(NC(=S)Nc2ccc(Br)cc2)cc1  -17.6%
37. C=CCn1c(SCC(=O)Nc2ncc(Cc3ccc(Br)cc3)s2)nnc1-c1ccncc1  -19.6%
38. CC(=O)Nc1ccc(NC(=O)CSc2ncnn2-c2ccccc2)cc1  -21.7%
39. O=C(CSc1nnc(-c2ccccn2)n1Cc1ccco1)Nc1ccc2c(c1)OCO2  -27.1%

With `COc1ccc(Br)cc1C(=O)Nc1ccc(Cc2ccncc2)cc1` the AC50 was 0.0398 µM (active).
With `COc1ccccc1-c1nc(N(C)C)c2ccccc2n1` the AC50 was 3.16 µM (active).
For `Cc1ccccc1-c1nc(N(C)C)c2ccccc2n1`, the AC50 was 12.6 µM (active).
For `CN(C)c1nc(-c2ccccc2C(F)(F)F)nc2ccccc12`, the AC50 was 10 µM (active).
For `COc1ccccc1N1CCN(CCCNc2cc(=O)n(C)c(=O)n2C)CC1`, the AC50 was “inactive”.
With `COc1ccccc1N1CCN(CCCCNC(=O)c2ccc3ccccc3c2)CC1` the AC50 was 3.16 µM (active) and 3.98 µM (active).
For `COc1ccccc1N1CCN(CCCCNS(=O)(=O)c2cccc3c(N(C)C)cccc23)CC1`, the AC50 was 15.8 µM (active).
`CNc1ncnc2c1ncn2[C@H]1C[C@H](OP(=O)(O)O)[C@H](COP(=O)(O)O)O1` was tested, and the AC50 was 5.01 µM (active).
For `COc1ccccc1CNC(=O)CSc1nc2nc(C)cc(C)n2n1`, the AC50 was 15.8 µM (active).
For `O=[N+]([O-])c1ccc(-c2cnc(SCc3ccccc3Cl)[nH]2)cc1`, the AC50 was 12.6 µM (active).
In the case of `C[N+](C)(CCCOc1ccccc1)c1ccccc1`, the AC50 is reported as 0.0158 µM (active).
For `Cc1ccc(SCCNC(=S)Nc2ccc(C)c(C)c2)cc1`, the AC50 was 4.47 µM (active).
With `CC(=O)Nc1ccc(NC(=O)CSc2nnc(-c3ccccc3)n2Cc2ccc3c(c2)OCO3)cc1` the AC50 was 12.6 µM (active).
For `Cc1cc2cc(C)c3nnc(SCC(=O)NCc4ccc5c(c4)OCO5)n3c2cc1C`, the AC50 was 17.8 µM (active).

In order of falling activity, negative = inhibition:
1. O=C(O)c1cscc1Cc1cccs1  14.2% [at 11.4 µM]
2. O=C(O)[C@H](Cc1cc(I)c(O)c(I)c1)C1CCCCC1  10.8% [at 11.4 µM]
3. O=C(O)/C=C\C(=O)Nc1cccc2c1-c1ccccc1C2=O  10.1% [at 11.4 µM]
4. CC(C)C12CC[C@@]3(CC[C@H]4[C@@](C)(CCC[C@]4(C)C(=O)O)[C@@H]3C1)[C@@H](CN)C2  6.15% [at 11.4 µM]
5. CO[C@@H]1COC(=O)[C@H](C)NC(=O)C/C=C\[C@@H](C)[C@@H](NS(=O)(=O)c2ccc(C)cc2)COC(=O)C/C=C\[C@@H]1C  5.57% [at 11.4 µM]
6. CC(CO)(CO)N=Cc1cc(I)cc(I)c1O  3.56% [at 11.4 µM]
7. O=c1[nH]c(SCc2ccccc2[N+](=O)[O-])nc2nc[nH]c12  -3.83% [at 11.4 µM]
8. O=C(Nc1ccc(-c2cn3ccccc3n2)cc1)c1cc(Br)ccc1O  -3.93% [at 11.4 µM]
9. CC(C)=NO[C@@H](C)c1cc(-c2c(C)cc(C)cc2C)no1  -6.21% [at 11.4 µM]
